# Screens deposited in PubChem by several laboratories.
# VHR inh abs = blocks human VHR1 dual specificity phosphatase; recombinant VHR phosphatase, pNPP absorbance; inhibition, % at 13.3 µM; hit rate 0.52% among 290,000; AID 1654; in the data active = inhibition above about 50%
# ugtP null kill = growth inhibition of S. aureus ugtP deletion strain. S. aureus RN4220 ugtP deletion, OD600 growth, 16 h. growth inhibition, % (concentration not given with the values). hit rate 0.54% among 330,000; in the data active = growth inhibition above about 68%;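 note: plate controls were untreated wells for no effect and antibiotic for full effect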
# PrPC TRFRET = reduces human prion protein on the cell surface; inhibition, % at 13.8 µM; P04156; AID 720596; hit rate 0.43% among 370,000; cell surface PrPC, TR-FRET read-out; in the data active = inhibition above about 24%; note: 0% = median of the test wells and 100% = reference compound wells
# RN4220 kill = S. aureus RN4220 growth inhibition; OD600, 16 h; inhibition, % (no concentration beside the values); hit rate 0.33% among 330,000; AID 1259311; in the data active = inhibition above about 85%;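 note: plate controls were untreated cells for no effect and reference antibiotic for full effect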
# PfHsp40 rescue = restores yeast growth despite PfHsp40 toxicity. S. cerevisiae expressing PfHsp40, growth rescue, ATP luminescence. growth rescue, % at 12.5 µM. hit rate 0.68% among 340,000. AID 504582; in the data active = growth rescue above about 28%, passing the limit was not always enough;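 note: yeast W303a lacking pdr1 and pdr3 grown in galactose medium; growth measured after three days at 30 °C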
# PrPC TRFRET cf = cell surface PrPC inhibition, TR-FRET confirmation. hit rate 65% among 1,500. cell surface PrPC level. inhibition, % at 13.8 µM. shares compounds with PrPC TRFRET; in the data active = inhibition above about 25%
# LD9 cytotox = counter-screen for PrPc inhibitors: cytotoxicity in LD9 cells; shares compounds with PrPC TRFRET; luminescence viability; inhibition, % at 13.8 µM; hit rate 29% among 1,500; in the data active = inhibition above about 9.5%
# An asterisk follows results filed as active; / = not tested or not shown; ! = not active in a repeat. Shown are actives, neighbours in structure and some others; about 1.8% of the full set was active somewhere.
SMILES,VHR inh abs,ugtP null kill,PrPC TRFRET,RN4220 kill,PfHsp40 rescue,PrPC TRFRET cf,LD9 cytotox
O=C(Nc1ccc2nc3n(c(=O)c2c1)CCCCC3)c1c(F)ccc([N+](=O)[O-])c1F,-2,/,26*,/,1,28*,96*
Cc1ccc(Cc2nc(-c3ccncc3)no2)cc1,28,-7,72*,-5,2,5,2
O=C(O)C1CC1C(NP(=O)(c1ccccc1)c1ccccc1)c1ccccc1 (stereo not given),/,-1,/,0,/,/,/
Cc1cc(NC(=O)CSc2nc(C(C)(C)C)nc3ccccc23)no1,25,4,1,5,-1,/,/
COC(=O)Nc1ccc(S(=O)(=O)N2c3ccccc3CCC2C)cc1 (stereo not given),17,-22,28*,4,1,8,4
CCCOc1ccc(C2NC(=S)NC(C)=C2C(=O)c2ccccc2)cc1OC (stereo not given),-26,4,50*,5,0,53*,-7
CCOC(=O)C1C2COc3ccc(Br)cc3C2N2C(=O)c3cc(OC)c(OC)cc3NC(=O)[C@@]12C (stereo not given in full),/,10,/,4,/,/,/
O=S(=O)(Nc1ccc(Cc2ccncc2)cc1)c1ccc(Cl)c(Cl)c1,33,1,31*,-1,4,32*,16*
COc1cc(/C=C(\C#N)C(=O)N2CCOCC2)cc(Br)c1O,-4,3,-3,2,0,/,/
C[C@@]12CCC=CC1C(c1ccc3ccccc3c1Br)N(Cc1ccccc1)C2=O (stereo not given in full),/,2,/,-5,/,/,/
CCOC(=O)C1CCCN(CC(O)=C(C#N)c2nc(-c3ccccc3)cs2)C1 (stereo not given),/,0,/,-1,/,/,/
O=C1c2ccc3c4c(ccc(c24)C(=O)N1Cc1cccnc1)C(=O)N(Cc1cccnc1)C3=O,26,/,/,/,/,/,/
CCOCCCNC(=S)N(CCN(CC)CC)Cc1cc2cc3c(cc2[nH]c1=O)OCCO3,11,-2,-7,-3,1,/,/
O=C(O)CC(C(=O)O)N1C(=O)/C(=C/c2ccc(-c3nc4ccccc4s3)o2)SC1=S (stereo not given),21,-11,-16,-1,14,/,/
Cc1cc(C)cc(NC(=O)c2cccn2-c2ncc(C(F)(F)F)cc2Cl)c1,31,20,32*,-9,4,17,2
Nc1ccccc1-[n+]1c(-c2ccccc2)cc(-c2ccccc2)cc1-c1ccccc1,6,-10,-1,0,2,/,/
Cc1cc(NC(=O)CSc2nc(-c3cccs3)nc3ccccc23)no1,/,-7,44*,1,0,102*,-2
COC(=O)[C@@]1(Cc2ccc(F)cc2)C2c3cc(C(=O)N(C)C)n(Cc4ccccn4)c3CC2CN1C(=O)c1ccccc1 (stereo not given in full),/,2,/,8,/,/,/
N#CCCN(C(=O)Nc1ccc(Cl)cc1)c1ccccc1,7,-13,-1,1,0,/,/
Cc1cc(Cl)c2ccc3ccccc3c2n1,6,-3,-1,3,0,/,/
CCCN1CCC(=O)N(C(COc2ccccc2)c2ccccc2)CC1 (stereo not given),/,1,/,3,/,/,/
O=C1N(c2ccccc2)C[C@@H]2C[C@@H](c3cc4ccccc4o3)N3CCC[C@@]123,20,19,40*,-6,-1,54*,25*
Cc1cnc(NC(=O)CN2CCN(c3ccccn3)CC2)s1,-3,6,38*,-1,-1,31*,11*
COCCCn1c(SCc2ccc(OC)cc2)nc2cc(OC)c(OC)cc2c1=N,29,-4,119*,9,-1,6,7
COc1cc(C#Cc2c(-c3cncn3C)n(C)c3ccc(-c4ccc(OC)nc4)cc23)cc(OC)c1,/,48,-6,9,-2,/,/
SMILES,VHR inh abs,ugtP null kill,PrPC TRFRET,RN4220 kill,PfHsp40 rescue,PrPC TRFRET cf,LD9 cytotox
Brc1cc2[nH]cnc2c2ccccc12,-11,-21,61*,3,1,79*,-8
COc1ccc(C(=O)N/N=C(\c2ccccc2)c2ccccn2)cc1,3,/,28*,/,86*,26*,39*
O=C(NC(Cc1ccccc1)C(=O)OCc1ccccc1)c1nc[nH]c1C(=O)NC(c1ccccc1)c1ccccc1 (stereo not given),/,-4,/,0,/,/,/
O=C(NCc1ccco1)c1cccc(NC(=O)c2ccccc2)c1,-1,3,27*,2,-1,28*,9
COC(=O)C(=CC=Cc1ccccc1)NC(=O)c1ccccc1,/,-5,/,3,/,/,/
Cc1cc2ccccc2n1CCNC(=O)C1CCCCC1,-15,-8,36*,-10,0,11,-2
CC(CNC(=O)c1cc(COc2ccc3ncccc3c2)on1)c1ccccc1 (stereo not given),18,4,25*,6,9,22,17*
NS(=O)(=O)c1ccc(NC(=S)NC(=O)c2ccc3c(c2)OCO3)cc1,14,12,12,4,1,/,/
COc1ccc(Nc2nc(N3CCCC3)c3ccccc3n2)cc1,-11,-6,24*,-1,1,31*,24*
N#C/C(=C\c1ccc(O)cc1)C(=O)N1CCCC1,3,0,-1,6,0,/,/
COC(=O)[C@@]12CCCN1C(c1ccc(-c3ccc4c(c3)OCO4)cc1)C1C(=O)N(C)C(=O)C12 (stereo not given in full),/,-5,/,1,/,/,/
CCCc1nc(SCC(=O)NC2CCCC2)c2ccccc2n1,16,8,34*,1,-1,43*,-12
Cc1cc(Cl)c(S(=O)(=O)N2CCCC2)cc1OCC(=O)NC1CCCCC1,37,1,26*,-1,1,16,0
C/C(=N\Nc1nc2ccccc2[nH]1)c1ccccn1,13,/,26*,/,0,48*,69*
COc1ccc(C=Cc2onc(C)c2S(=O)(=O)N2CCC(C(=O)NCCC(C)C)CC2)cc1,/,-9,/,1,/,/,/
CN1C(=CC=NNC(=O)c2ccc(O)cc2)C(C)(C)c2ccccc21,/,13,/,0,/,/,/
O=C(NN=Cc1cc(Br)ccc1O)c1ccccc1Cl,/,10,/,7,/,/,/
C=CCCOC1OC(C)C(O)CC1O (stereo not given),/,0,/,3,/,/,/
CC(=NNC(=O)CN1CCN(S(=O)(=O)c2ccc(Br)cc2)CC1)c1ccco1,/,5,/,2,/,/,/
COC(=O)CC1c2cc(C(F)(F)F)ccc2S(=O)(=O)N1C1CCCC1 (stereo not given),/,0,/,3,/,/,/
CC(C)(O)/C=C/C(=O)C(C)(O)C1C(O)CC2(C)C3CC=C4C(C=C(O)C(=O)C4(C)C)C3(C)C(=O)CC12C (stereo not given),/,/,34*,/,-2,33*,13*
CCOC(=O)CSc1nc(C(C)(C)C)nc2ccccc12,13,10,32*,1,-1,58*,1
CCCCCCCC/C=C\CCCCCCCC(=O)NCCc1ccc(O)c(O)c1,/,/,83*,/,20,44*,65*
Cc1ccc(C=NNc2cccc(C(=O)O)c2)s1,/,1,/,3,/,/,/
Cc1ccc(NC(=O)CSc2ncnc3ccccc23)cc1S(=O)(=O)N1CCCCCC1,-12,-10,67*,4,2,77*,6
